Measured values from PubChem BioAssay AID1159580 (chemical genetic matrix, 2015).
In all, about 5,500 compounds went through this assay and about 2,000 (36%) were called active. About 18% were inconclusive and are not listed. No stated cut-off is given here; in the data, active means normalized growth mostly below about 0.91 (no sharp cut-off); inconclusive means no clear call, values can overlap the other calls; inactive means mostly above about 0.92. The list shows a part of the results.

Test: chemical genetic growth profiling, strain panel (AID 1159580);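 further: tested at 20 µM; growth read once vehicle control cultures reached saturation at 30 °C; 1 = growth at the plate median or of vehicle wells; lower values mean less growth of the strain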
Details: S. cerevisiae deletion strains, growth OD

Measured: normalized growth

Nc1ccc(N=Nc2ccc(S(N)(=O)=O)cc2)c2ccccc12
inactive: locus YAL013W, strain DEP1, active compounds read low 0.999 | locus YBR229C, strain ROT2, active compounds read low 1 | locus YCL061C, strain MRC1, active compounds read low 0.998 | locus YDL101C, strain DUN1, active compounds read low 0.98 | locus YDR150W, strain NUM1, active compounds read low 0.906 | locus YEL061C, strain CIN8, active compounds read low 0.989 | locus YGR078C, strain PAC10, active compounds read low 1 | locus YGR229C, strain SMI1, active compounds read low 1 | locus YHR030C, strain SLT2, active compounds read low 1.04 | locus YHR087W, strain rtc3, active compounds read low 0.995 | locus YJL187C, strain SWE1, active compounds read low 1.01 | locus YJR043C, strain POL32, active compounds read low 1 | locus YJR075W, strain HOC1, active compounds read low 1.02 | locus YLR039C, strain RIC1, active compounds read low 0.983 | locus YLR058C, strain SHM2 (second series), active compounds read low 1.01 | locus YLR085C, strain ARP6, active compounds read low 1.03 | locus YLR262C, strain YPT6, active compounds read low 1 | locus YML094W, strain GIM5, active compounds read low 0.986 | locus YMR219W, strain ESC1, active compounds read low 0.994 | locus YMR263W, strain SAP30, active compounds read low 0.916 | locus YNL153C, strain GIM3, active compounds read low 1 | locus YNL298W, strain CLA4 (second series), active compounds read low 0.982 | locus YNL322C, strain KRE1, active compounds read low 0.997 | locus YNR030W, strain Alg12, active compounds read low 1.01 | locus YPL055C, strain LGE1, active compounds read low 0.893 | locus YPL241C, strain CIN2, active compounds read low 1 | locus YPR135W, strain CTF4, active compounds read low 1.06
